APP 5UTR inh = APP translation inhibition; hit rate 0.82% among 190,000; SH-SY5Y APP 5'UTR-luciferase reporter, luminescence; inhibition, % at 2 µM;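 active means inhibition above a set limit, derived from the sample mean plus 3 SD, cut at about 45% in these data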
Ba/F3 V617F tox = lowers viability of Ba/F3 cells expressing EpoR and JAK2V617F; ATP luminescence; inhibition, % at 5.6 µM; hit rate 1.1% among 220,000;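 active means inhibition above the campaign mean plus 3 SD over all tested compounds, cut at about 24% in these data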;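 further: cytokine-independent growth of Ba/F3 cells driven by EpoR plus mutant JAK2; 0% = DMSO-treated cells and 100% = JAK inhibitor I control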
BaF3 parental = reduces parental Ba/F3 cell viability, JAK2V617F counter-screen. CellTiter-Glo ATP luminescence. inhibition, % at 5.6 µM. hit rate 1.1% among 220,000. AID 1486;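 active means inhibition above a per-campaign cutoff, the mean inhibition of all tested compounds plus 3 SD, cut at about 27% in these data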;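 further: 0% = DMSO wells and 100% = JAK Inhibitor I control wells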
aSyn UTR inh = MLPCN primary screen, SNCA 5' untranslated region. alpha-synuclein 5'UTR reporter, inhibitor activity. inhibition, % (tested at 7.5 µM). hit rate 0.82% among 300,000. AID 1813; in the data active means inhibition above about 60%;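 further: H4 neuroglioblastoma cells stably carrying SNCA 5'UTR luciferase fusion; 0% = DMSO wells and 100% = positive control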
KLF5 inh = suppresses KLF5 promoter-driven expression | DLD-1 KLF5 promoter-luciferase reporter, luminescence | inhibition, % at 5 µM | hit rate 0.23% among 290,000 | AID 1700;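 active means inhibition above a per-plate limit of that plate's mean compound inhibition plus 3 SD, cut at about 60% in these data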;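 further: 0% = DMSO wells and 100% = LY294002 at 200 µM; higher means less KLF5 promoter-driven luciferase light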
IEC-6 cytotox = IEC-6 cytotoxicity, counter-screen for KLF5 inhibitors. hit rate 0.78% among 290,000. inhibition, % at 5 µM. luminescence viability; in the data active means inhibition above about 22%;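 further: 0% = plate median of test compound wells and 100% = cytotoxic reference compound wells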
Active calls of the source: *. Only some compounds are listed: those with a hit (about 2.2% of all), similar ones and a draw of the others.

How did O=C(CCCN=C1NS(=O)(=O)c2ccccc21)OCC(=O)c1ccccc1Cl do in these assays?
aSyn UTR inh: -13

Results for CN1/C(=C\C(=O)CSc2nncn2C)C(C)(C)c2ccccc21 ?
APP 5UTR inh: 17; Ba/F3 V617F tox: 37*; BaF3 parental: 47*; aSyn UTR inh: 7; KLF5 inh: -30; IEC-6 cytotox: 2

How did CNS(=O)(=O)c1cccc(C(=O)Nc2cccc(Cl)c2)c1 do in these assays?
APP 5UTR inh: 48*; Ba/F3 V617F tox: 0; BaF3 parental: 2; aSyn UTR inh: -111; KLF5 inh: -56; IEC-6 cytotox: 1

What do the screens show for `COC(=O)c1cc(NC(=S)NC(=O)c2ccccc2)ccc1N1CCOCC1`?
aSyn UTR inh: 4; KLF5 inh: -21; IEC-6 cytotox: 1

How did O=C(CNc1ccccc1)N/N=C/c1c(O)ccc2ccccc12 do in these assays?
aSyn UTR inh: 69*; KLF5 inh: 12; IEC-6 cytotox: 5

How did C(=C1/CCCC2=C1Nc1ncnn1C2c1ccccc1)/c1ccccc1 (stereo not given) do in these assays?
APP 5UTR inh: 34; Ba/F3 V617F tox: 55*; BaF3 parental: 54*; aSyn UTR inh: -42; KLF5 inh: 1; IEC-6 cytotox: 26*

What do the screens show for `CCn1c(=O)cc(OCC(=O)N2CCCCCC2)c2ccccc21`?
APP 5UTR inh: 55*; Ba/F3 V617F tox: 2; BaF3 parental: 3; aSyn UTR inh: 18; KLF5 inh: -25; IEC-6 cytotox: 3

How did CN(C)c1ccc(/C=C2\SC(=O)N(CCc3nnc(N)s3)C2=O)cc1 do in these assays?
Ba/F3 V617F tox: 1; BaF3 parental: -2; aSyn UTR inh: 80*; KLF5 inh: -36; IEC-6 cytotox: 3

How did O=C(/C=C/c1ccccc1)NC(=S)NNC(=O)c1cnccn1 do in these assays?
Ba/F3 V617F tox: -3; BaF3 parental: 7; aSyn UTR inh: 87*; KLF5 inh: -17; IEC-6 cytotox: -2

How did CC(=O)[C@@]1(O)C(C)CC2C3C=C(C)C4=Cc5c(cnn5-c5ccccc5)C[C@]4(C)C3C(O)C[C@@]21C (stereo not given in full) do in these assays?
Ba/F3 V617F tox: 9; BaF3 parental: 0; aSyn UTR inh: 81*; KLF5 inh: -33; IEC-6 cytotox: 27*

What do the screens show for `OCC1OC(n2nc3ccccc3n2)C(O)C(O)C1O` (stereo not given)?
APP 5UTR inh: 14; Ba/F3 V617F tox: -1; BaF3 parental: 28*; aSyn UTR inh: 27; KLF5 inh: -12; IEC-6 cytotox: -12

What do the screens show for `CN(C)c1cccc(NC2=CC(=[N+]3CCOCC3)CC(C)(C)C2)c1`?
APP 5UTR inh: 5; Ba/F3 V617F tox: 2; BaF3 parental: 4; aSyn UTR inh: 1; KLF5 inh: -18; IEC-6 cytotox: -2

How did CC1CCCN(C2(O)C(=O)Nc3ccc(Cl)cc32)C1 (stereo not given) do in these assays?
aSyn UTR inh: 22; KLF5 inh: -10; IEC-6 cytotox: 10

Results for CC(C)Cn1c2c(c(O)c(C(=O)Nc3nc4ccccc4s3)c1=O)CCCC2 ?
Ba/F3 V617F tox: 0; BaF3 parental: 2; aSyn UTR inh: -22; KLF5 inh: 2; IEC-6 cytotox: 2

How did CCOc1ccc(OCc2cccc(C(=O)N3CCCCCC3)c2)cc1 do in these assays?
APP 5UTR inh: -113; Ba/F3 V617F tox: 0; BaF3 parental: 11; aSyn UTR inh: 76*; KLF5 inh: -61; IEC-6 cytotox: 0

Results for Cc1cc(C)c2nc(C)cc(N/N=C/c3ccc(O)cc3)c2c1 ?
aSyn UTR inh: 112*; KLF5 inh: -36; IEC-6 cytotox: 22

What do the screens show for `CCC(C)(C)c1ccc(OCCCC[n+]2cccc(C)c2C)c(C(C)(C)CC)c1`?
Ba/F3 V617F tox: 99*; BaF3 parental: 99*; aSyn UTR inh: 101*; KLF5 inh: 41; IEC-6 cytotox: 22

How did NC(=O)COC(=O)CC(NC(N)=O)c1ccc(Cl)cc1 (stereo not given) do in these assays?
APP 5UTR inh: -12; Ba/F3 V617F tox: -5; BaF3 parental: -3; aSyn UTR inh: 2; KLF5 inh: -17; IEC-6 cytotox: 3

Results for Cc1cc(N/N=C/c2ccc(O)cc2O)nc(-c2ccccc2O)n1 ?
APP 5UTR inh: 56*; Ba/F3 V617F tox: 6; BaF3 parental: -2; aSyn UTR inh: 75*; KLF5 inh: 35; IEC-6 cytotox: 1

Results for Cc1cc([N+](=O)[O-])ccc1-c1ccc(C2Nc3ccccc3C(=O)N2O)o1 (stereo not given) ?
APP 5UTR inh: 54*; Ba/F3 V617F tox: 2; BaF3 parental: 8; aSyn UTR inh: 83*; KLF5 inh: -12; IEC-6 cytotox: 7

Results for CCOC(=O)c1sc(NC(=O)c2cccc(S(=O)(=O)N3c4ccccc4CC3C)c2)cc1C (stereo not given) ?
APP 5UTR inh: -4; Ba/F3 V617F tox: -7; BaF3 parental: 0; aSyn UTR inh: 80*; KLF5 inh: -45; IEC-6 cytotox: 0

What do the screens show for `C=CCOc1nc(-c2ccccc2Cl)nc2ccccc12`?
Ba/F3 V617F tox: -1; BaF3 parental: 2; aSyn UTR inh: 72*; KLF5 inh: -21; IEC-6 cytotox: 1

What do the screens show for `CCCn1ncc2c(Nc3ccc(C)c(C)c3)ncnc21`?
aSyn UTR inh: -92; KLF5 inh: -114; IEC-6 cytotox: -1

How did COc1ccc(/C=C2\SC(=S)N(CCC(=O)Nc3ccc(C(=O)O)cc3)C2=O)cc1 do in these assays?
aSyn UTR inh: -5; KLF5 inh: -16; IEC-6 cytotox: -7

Results for Cc1nn2cc(-c3ccccc3)nc2s1 ?
APP 5UTR inh: -114; Ba/F3 V617F tox: 4; BaF3 parental: 7; aSyn UTR inh: -21; KLF5 inh: -65; IEC-6 cytotox: 5

What do the screens show for `CCC(C)NC(=O)CSc1nnc(-c2ccc(OC)c(OC)c2)c(-c2ccc(OC)c(OC)c2)n1` (stereo not given)?
aSyn UTR inh: 19; KLF5 inh: -4; IEC-6 cytotox: 1

How did CCn1c2ccccc2c2cc(NC(=O)c3cc(OC)cc(OC)c3)ccc21 do in these assays?
APP 5UTR inh: 95*; Ba/F3 V617F tox: 1; BaF3 parental: 6; aSyn UTR inh: 101*; KLF5 inh: -12; IEC-6 cytotox: 10

How did Nc1cnc(CNc2ccccc2Cl)cn1 do in these assays?
aSyn UTR inh: -50

Results for COc1ccc(/C=C2\CCCC3C2=NN(C(=O)CSc2n[nH]c(N)n2)C3c2ccc(OC)cc2)cc1 (stereo not given) ?
APP 5UTR inh: -9; Ba/F3 V617F tox: 4; BaF3 parental: 4; aSyn UTR inh: 4; KLF5 inh: -22; IEC-6 cytotox: 1

How did Cc1ccc(C(=O)N/N=C/c2cn(Cc3ccccc3)c3ccccc23)cn1 do in these assays?
Ba/F3 V617F tox: -2; BaF3 parental: 2; aSyn UTR inh: 64*; KLF5 inh: -37; IEC-6 cytotox: 2

How did CC(C)(C)c1ccc(C(=O)CCCSC2=C(C#N)C(c3ccco3)C3=C(CCCC3=O)N2)cc1 (stereo not given) do in these assays?
APP 5UTR inh: -25; Ba/F3 V617F tox: 6; BaF3 parental: 10; KLF5 inh: -6; IEC-6 cytotox: 0

What do the screens show for `O=C(Cn1c2[n+](c3ccc(C(F)(F)F)cc31)CCCCC2)c1cccc([N+](=O)[O-])c1`?
APP 5UTR inh: 4; Ba/F3 V617F tox: 1; BaF3 parental: 80*; aSyn UTR inh: -12; KLF5 inh: -26; IEC-6 cytotox: 6

Bioassay records as filed in PubChem BioAssay.
